Source: PubChem
ELG1 DNA repair – inhibitors of ELG1-dependent DNA repair in HEK293T cells | HEK293T ELG1-luciferase reporter, luminescence, 16 h; DNA damage induced by 5-fluorouridine | hit rate 2.3% among 330,000 | Potency, µM (highest dose often 46.1 µM), inactives show at the highest dose activity change, negative = inhibition, usual class: inhibitors; note: % is set by controls: 0 for no effect and ±100 for the full control effect; nearly all actives have a fitted effect of over 55% in size
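DMSO vehicle served as the neutral condition. Each well held 2,000 cells given 5-fluorouridine plus compound; after 16 hr at 37 °C/5% CO2, ONE-Glo was added and luciferase measured 30 min later.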
KB-V1 MDR tox – KB-V1 MDR subline cytotoxicity; KB-V1 MDR cells viability, CellTiter-Glo, 72 h; Potency, µM (series often up to 46.1 µM), most hits filed as cytotoxic; hit rate 3.4% among 400,000; AID 1347076; note: % is set by controls: 0 for no effect and ±100 for the full control effect; nearly all actives have a fitted effect of over 60% in size
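KB-V1 cells (P-gp-expressing MDR subline of KB-3-1) in phenol-red-free DMEM with 10% FBS were exposed to library compounds over a concentration series for 72 h at 37 degrees C. Viability read by CellTiter-Glo luminescence; concentration-effect curves fitted after normalization.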
SW480 rerep – induces DNA re-replication in SW480 colon adenocarcinoma cells; hit rate 1.8% among 340,000; Potency, µM (doses to about 46.1 µM), for the others: top-dose re-replication activation, hits mostly activators; SW480 DNA re-replication, Hoechst DNA content imaging, 48 h; note: % of control where 0% means no effect; nearly all actives have a fitted effect of over 55% in size
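SW480 cells exposed to compounds for 48 hr at 37 C, 5% CO2, then Hoechst-stained 40 min. Nuclear DNA content imaged by fluorescence scanning (405 nm excitation, 500-530 nm emission); re-replication scored as increased high-intensity nuclei.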
MCF10A rerep – induces DNA re-replication in MCF 10a normal breast cells; hit rate 2.9% among 350,000; Potency, µM (series often up to 46.1 µM), inactives show at the highest dose activity, positive = re-replication, usual class: activators; MCF 10A DNA re-replication, Hoechst nuclear intensity, 48 h; AID 624296; note: % of control where 0% means no effect; nearly all actives have a fitted effect of over 50% in size
KB-3-1 tox – kills parental KB-3-1 adenocarcinoma cells. KB-3-1 viability, CellTiter-Glo ATP luminescence, 72 h. Potency, µM (series often up to 46.1 µM), hits mostly cytotoxic. AID 1347075. hit rate 1.4% among 400,000; note: % is set by controls: 0 for no effect and ±100 for the full control effect; nearly all actives have a fitted effect of over 60% in size
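Cells are dispensed, compounds pinned in, plates held at 37 °C for 72 h, then CellTiter-Glo is added and luminescence read after 10 minutes. Cell line: parental KB-3-1 in phenol-red-free DMEM, 10% FBS.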
* marks the source's active call; other numbers are inactive results; i = inactive; ? = inconclusive; · = no result given; [ ] = another dose, or the depositor's remark. Most compounds without a hit are left out; they make up all but 8.1% or so of the library. Calls come from the whole dose curve; as a rule, active = well fitted curve in the direction sought with a large enough effect; inconclusive = small, poorly fitted or top-dose-only effect, or another doubt; inactive = no such curve, though single readings can be large; an effect the other way counts as inactive or inconclusive. Potency is the fitted concentration of half-maximal effect.

SMILES	ELG1 DNA repair	KB-V1 MDR tox	SW480 rerep	MCF10A rerep	KB-3-1 tox
Cc1ccc(C(C[N+](=O)[O-])c2c(C)[nH]n(-c3ccccc3)c2=O)cc1 (stereo not drawn)	3.4%	i	?	?	i
COc1cccc(/C=N/NC(=O)C(=O)N2CCCCCC2)c1O	?	i	?	9.1%	i
Cc1sc2ncnc(SCC(=O)c3cccs3)c2c1C	?	16.4µM*	2.8%	16.6%	?
COc1cc(NC(=O)c2ccccc2F)c(OC)cc1NC(=O)CN1CCCCC1	?	i	-18.2%	?	i
CC1(C)Cc2ccccc2C(N/N=C/c2ccc([N+](=O)[O-])cc2)=N1	?	i	-26.4%	-13.2%	i
COc1ccc(NC(=O)C2CCCN2S(=O)(=O)c2ccc(Cl)cc2)cc1 (stereo not drawn)	7.4%	i	-6.4%	-4.0%	i
COc1cc(C2C(C#N)=C(SC)NC3=C2C(=O)CCC3)ccc1O (stereo not drawn)	-19.2%	i	-15.5%	-2.7%	i
CCN(CC)C(=O)/C(=C\c1ccncc1)NC(=O)c1ccccc1	14.5%	i	4.5%	-2.0%	i
CCCCN(CCCC)CCCNC(=O)C12CN(Cc3ccccc3)CC1C(c1cccc([N+](=O)[O-])c1)=NO2 (stereo not drawn)	-1.3%	i	6.0%	-0.7%	i
COc1cc(-c2nc(-c3cccc(Cl)c3)c(-c3ccccc3)[nH]2)cc(OC)c1OC	·	i	·	·	?
COc1ccc(NC(=S)Nc2ccc(N)c([N+](=O)[O-])c2)cc1	?	i	0.5%	4.7%	i
COc1ccccc1OC(C)C(=O)Nc1nc(-c2ccc(S(=O)(=O)N3CCOCC3)cc2)cs1 (stereo not drawn)	?	4.61µM*	6.8%	?	i
Cc1ccc(NC(=O)/C(Cl)=C/c2ccccc2)cc1C	?	?	7.1%	8.7%	i
Cc1ccc(CNC(=O)C2c3ccccc3C(=O)N3CCc4ccccc4C23)o1 (stereo not drawn)	-6.4%	i	?	18.4µM*	i
CCC(C)NC(=O)c1ccccc1NC(=O)CN(c1ccc(OC)cc1)S(C)(=O)=O (stereo not drawn)	-9.7%	i	-5.2%	2.2%	i
CCCCNC(=S)Nc1ccc(Oc2ccccc2)cc1	-0.4%	i	-3.6%	-0.5%	i
COc1ccc(C(=O)NNC(=O)C(C)NC(=O)c2ccccc2NC(=O)c2ccco2)cc1 (stereo not drawn)	-2.1%	i	-1.0%	0.7%	i
O=C(C1CCN(S(=O)(=O)N2CCC3(CC2)OCCO3)CC1)N1CCc2ccccc2C1	?	9.2µM*	-7.4%	-4.0%	i
CCn1c(SCCOc2ccc(Cl)cc2)nnc1-c1cccs1	-2.2%	9.2µM*	-6.5%	15.1%	i
O=C(N/C=N/OCc1ccc(Cl)cc1Cl)NOCc1c(Cl)cccc1Cl	·	?	20.8%	?	i
COc1ccc(OC)c(NC(=O)c2cccnc2Sc2ccccc2)c1	1.7%	i	-3.3%	-7.7%	i
Cc1ccc(C(=O)NC(=C(Cl)Cl)S(=O)(=O)c2ccc(C)cc2)cc1	-9.5%	i	?	13µM*	i
O=C(NNC(=O)C1CCC1)c1ccccc1F	8.9%	i	0.6%	-0.5%	i
CC(C)(C)OC(=O)C[C@H]1C/C=C\C[C@@H](CC(=O)N[C@H](CO)Cc2ccccc2)C(=O)N2CCC[C@H]2COC1=O	?	i	8.7%	12.5%	i
Cc1nn(-c2ccccc2)c2c1CC(=O)Nc1ccccc1-2	·	1.64µM*	1.46µM*	1.3µM*	0.651µM*
SMILES	ELG1 DNA repair	KB-V1 MDR tox	SW480 rerep	MCF10A rerep	KB-3-1 tox
O=C(COC(=O)C1CC(=O)N(Cc2ccco2)C1)Nc1nc(-c2ccc(F)cc2)cs1 (stereo not drawn)	?	?	?	-4.3%	i
CN1CCN(CC(=O)N2c3ccccc3C(C)(c3ccccc3)CC2(C)C)CC1 (stereo not drawn)	-9.9%	?	20.6µM*	?	?
O=C(CNc1cccc(C(F)(F)F)c1)N/N=C/c1cccc(Br)c1	2.1%	i	-0.4%	20.6µM*	i
N#Cc1ccccc1Cn1cc(/C=N/Nc2ccc([N+](=O)[O-])cn2)c2ccccc21	6.51µM*	?	8.4%	11.9%	i
Cc1ccc(C2(c3noc(CN4CCC(c5ccncc5)CC4)n3)CCCC2)cc1	16.4µM*	i	13.0%	16.9%	i
COc1ccc(N2CCN(C(=O)CN3C(=O)NC(C)(c4ccc5ccccc5c4)C3=O)CC2)cc1 (stereo not drawn)	?	2.31µM*	13.9%	3.4%	23.1µM*
COc1cccc(NC(=O)c2oc3ccccc3c2NC(=O)C(C)(C)C)c1	?	i	?	25.9µM*	i
CN(C)c1ccc(/C=C/c2ccncc2)cc1	?	i	?	?	?
Cc1ccc2nc(-c3ccc(NC(=S)NC4CC(C)(C)NC(C)(C)C4)cc3)sc2c1	?	i	?	29.1µM*	?
Cc1ccc(C(=O)N2CCC(C)CC2)cc1NC(=O)c1nsc2ccccc12	·	i	·	·	i
COC(=O)c1oc2ccccc2c1NC(=O)c1ccccc1O	?	?	10.3µM*	-33.8%	i
CC(C)C(=O)N1CCC(c2nc(-c3ccc(S(=O)(=O)N4CCCC4)cc3)no2)CC1	-17.4%	11.6µM*	-4.7%	1.1%	i
COc1ccc(-c2nn(-c3ccccc3)cc2C(=O)O)cc1OC	12.9%	i	-3.5%	10.7%	i
Cc1ccc2[nH]c3c(c2c1)CC/C(=C/c1ccccc1)C3=O	?	13µM*	?	?	i
CC(=O)NCCc1nc2ccccc2n1Cc1cc(C)ccc1C	4.2%	i	-70.9%	20.8%	i
Cc1sc2ncnc(SCC(=O)NNC(=O)COc3cccc4ccccc34)c2c1C	-3.3%	?	?	23.1µM*	?
CCC(C(=O)NCCc1ccc(C)cc1)n1nc(C)c2c(C)n(-c3ccccc3)nc2c1=O (stereo not drawn)	-10.8%	i	?	-1.8%	i
COc1ccc(Cl)cc1NC(=O)CSc1nc2sccc2c(=O)[nH]1	6.8%	i	-4.7%	20.6µM*	i
COc1ccc(NC(c2ccccc2)c2ccncc2)cc1 (stereo not drawn)	25.9µM*	i	-10.5%	2.7%	i
COc1ccccc1CNC(=O)c1cnc(SC)nc1C	·	i	·	·	i
Cc1cc(C)c(Cn2c(=O)n(CCCCC(=O)NCc3ccccc3Cl)c(=O)c3ccccc32)c(C)c1	·	i	·	·	i
O=c1oc2ccc3ccccc3c2cc1-c1nnc(-c2cccs2)o1	2.5%	i	-3.7%	0.8%	i
COc1ccc(NC(=O)c2cccnc2N2CCCC2)cc1	-8.2%	?	15.0%	5.2%	?
